Read-out in assay [1]: Interleukin-8 (IL8), CXCL8 (gene 3576)
Kind of assay: BSK_hDFCGF_IL8: BioMAP Diversity Plus: hDFCGF Assay for Interleukin-8 (IL8) Biomarker Activity (AID 2283058). Conditions: primary human foreskin fibroblasts; actives raise or lower the signal. Put shortly: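 Primary human foreskin fibroblasts (hDFCGF system) dosed with chemical; IL-8 measured by ELISA 24 hours later. Bidirectional curve fitting relative to DMSO baseline; cytotoxicity tracked in parallel cultures by SRB total protein staining.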

Assay [2] in a line: BSK_hDFCGF_Proliferation: Cell Proliferation Assessment in the BioMAP Diversity Plus: hDFCGF Assay (AID 2283059).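 Also: curves fitted for both rise and fall of signal versus DMSO baseline.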 The note with it: primary human foreskin fibroblasts. A digest of the protocol:
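Sub-confluent human foreskin fibroblast cultures receive test chemical […]. Relative cell number is quantified by sulforhodamine B staining (0.1%, after 10% TCA fixation) at 560 nm, with bidirectional fitting referenced to DMSO.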

Read-out in assay [3]: Macrophage colony-stimulating factor (MCSF), CSF1 (gene 1435)
Kind of assay: BSK_hDFCGF_MCSF: BioMAP Diversity Plus: hDFCGF Assay for Macrophage colony-stimulating factor (MCSF) Biomarker Activity (AID 2283060). The note with it: primary human foreskin fibroblasts; actives raise or lower the signal. Put shortly:
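Human foreskin fibroblast primary cultures; M-CSF measured by ELISA 24 hours after chemical dosing. Bidirectional fitting relative to DMSO, with overt cytotoxicity tracked by parallel SRB total-protein staining (0.1% SRB, 10% TCA fixation, 560 nm).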

Assay [4] is described as follows: BSK_hDFCGF_SRB: Viability Assessment in the BioMAP Diversity Plus: hDFCGF Assay (AID 2283061).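 Also: cells exposed to compound for 24 h before the read.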 The note with it: primary human foreskin fibroblasts. A digest of the protocol: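 Human foreskin fibroblasts in 96-well plates were treated 24 h. Total protein was measured by 0.1% SRB staining after 10% TCA fixation, read at 560 nm. Data were fitted bidirectionally against DMSO.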

Read-out in assay [5]: TIMP metallopeptidase inhibitor 1 (TIMP1), TIMP1 (gene 7076)
Kind of assay: BSK_hDFCGF_TIMP1: BioMAP Diversity Plus: hDFCGF Assay for TIMP metallopeptidase inhibitor 1 (TIMP1) Biomarker Activity (AID 2283062). The note with it: primary human foreskin fibroblasts; actives raise or lower the signal. Put shortly:
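Human foreskin fibroblast primary cultures dosed for 24 h; secreted/surface TIMP-1 quantified by ELISA. Bidirectional curve fitting against DMSO baseline; cytotoxicity tracked in parallel cultures by SRB total-protein staining.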

Read-out in assay [6]: Monokine induced gamma interferon (MIG), CXCL9 (gene 4283)
Kind of assay: BSK_hDFCGF_MIG: BioMAP Diversity Plus: hDFCGF Assay for Monokine induced gamma interferon (MIG) Biomarker Activity (AID 2283063). The note with it: primary human foreskin fibroblasts; actives raise or lower the signal. Put shortly:
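MIG/CXCL9 measured by ELISA 24 h after dosing primary human skin fibroblasts. Activity fitted in both directions against DMSO controls. Cytotoxicity was checked in parallel cultures by SRB staining read at 560 nm.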

Read-out in assay [7]: Matrix Metallopeptidase 1 (MMP1), MMP1 (gene 4312)
Kind of assay: BSK_hDFCGF_MMP1: BioMAP Diversity Plus: hDFCGF Assay for Matrix Metallopeptidase 1 (MMP1) Biomarker Activity (AID 2283064). The note with it: primary human foreskin fibroblasts; actives raise or lower the signal. Put shortly: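 Primary human foreskin fibroblasts in the hDFCGF system were dosed with test chemical, and MMP1 was measured by ELISA 24 h later. Values come from bidirectional curve fitting against the DMSO baseline.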

Read-out in assay [8]: Vascular cell adhesion molecule 1 (VCAM1), VCAM1 (gene 7412)
Briefly: BSK_hDFCGF_VCAM1: BioMAP Diversity Plus: hDFCGF Assay for Vascular cell adhesion molecule 1 (VCAM1) Biomarker Activity (AID 2283065).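 As to AC50: VCAM-1 protein level quantified by ELISA after 24 h chemical exposure.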 Conditions: primary human foreskin fibroblasts; actives raise or lower the signal. A digest of the protocol:
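Human foreskin fibroblast primary cells dosed with chemical, VCAM-1 measured by ELISA at 24 h. Bidirectional curve fitting relative to DMSO as negative control/baseline.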

Read-out in assay [9]: Plasminogen activator inhibitor-1 (PAI1), SERPINE1 (gene 5054)
Briefly: BSK_hDFCGF_PAI1: BioMAP Diversity Plus: hDFCGF Assay for Plasminogen activator inhibitor-1 (PAI1) Biomarker Activity (AID 2283066). The note with it: primary human foreskin fibroblasts; actives raise or lower the signal. Put shortly: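 Human foreskin fibroblasts in the hDFCGF system were dosed with compound for 24 h; PAI-1 was quantified by ELISA. Bidirectional curve fitting used DMSO as negative control and baseline.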

Read-out in assay [10]: Interferon-gamma inducible Protein 10 (IP10), CXCL10 (gene 3627)
Briefly: BSK_KF3CT_IP10: BioMAP Diversity Plus: KF3CT Assay for Interferon-gamma inducible Protein 10 (IP10) Biomarker Activity (AID 2283068). Conditions: primary human keratinocytes with fibroblasts; actives raise or lower the signal. A digest of the protocol: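 ELISA read-out of IP-10 after 24 h chemical dosing of human skin primary co-culture (keratinocytes, foreskin fibroblasts). Gain or loss of signal relative to DMSO, bidirectional curve fit.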

Assay [11] can be described thus: BSK_KF3CT_SRB: Viability Assessment in the BioMAP Diversity Plus: KF3CT Assay (AID 2283069).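 Also: total protein by sulforhodamine B staining as a cytotoxicity measure; read 24 h after compound addition.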 The note with it: primary human keratinocytes with fibroblasts. A digest of the protocol:
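Human primary keratinocyte plus foreskin fibroblast co-culture exposed to chemicals for 24 h. Total protein measured by 0.1% sulforhodamine B staining after 10% TCA fixation, read at 560 nm; bidirectional fitting versus DMSO baseline.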

Read-out in assay [12]: Interleukin-1 alpha (IL1a), IL1A (gene 3552)
Kind of assay: BSK_KF3CT_IL1a: BioMAP Diversity Plus: KF3CT Assay for Interleukin-1 alpha (IL1a) Biomarker Activity (AID 2283070). The note with it: primary human keratinocytes with fibroblasts; actives raise or lower the signal. Put shortly:
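Human keratinocyte plus foreskin fibroblast primary co-culture, sampled 24 h after chemical dosing. IL-1a measured by ELISA; responses fitted bidirectionally against DMSO baseline (negative control), so gain or loss of signal both count.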

Read-out in assay [13]: Matrix Metallopeptidase 9 (MMP9), MMP9 (gene 4318)
Briefly: BSK_KF3CT_MMP9: BioMAP Diversity Plus: KF3CT Assay for Matrix Metallopeptidase 9 (MMP9) Biomarker Activity (AID 2283074).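 As to AC50: MMP9 protein level quantified by ELISA in the co-culture.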 Conditions: primary human keratinocytes with fibroblasts; actives raise or lower the signal. Put shortly:
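Keratinocyte plus foreskin fibroblast human primary skin co-culture was dosed with chemical and MMP-9 was quantified by ELISA 24 h later. Bidirectional curve fitting used DMSO as negative control and activity baseline.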

Read-out in assay [14]: urokinase plasminogen activator (uPA), PLAU (gene 5328)
Briefly: BSK_KF3CT_uPA: BioMAP Diversity Plus: KF3CT Assay for urokinase plasminogen activator (uPA) Biomarker Activity (AID 2283075). Conditions: primary human keratinocytes with fibroblasts; actives raise or lower the signal. Put shortly: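 Human keratinocyte plus foreskin fibroblast primary co-culture exposed to chemical for 24 h. uPA levels were quantified by ELISA, and activity was fitted bidirectionally against a DMSO negative-control baseline.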

Read-out in a further assay: CD40, CD40 (gene 958)
Briefly: BSK_LPS_CD40: BioMAP Diversity Plus: LPS Assay for CD40 Biomarker Activity (AID 2283076). Conditions: primary human HUVEC with PBMC; actives raise or lower the signal. Put shortly:
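HUVEC plus PBMC co-culture stimulated with LPS; CD40 quantified by ELISA 24 h after compound dosing. Fitting was bidirectional relative to DMSO. SRB staining of parallel cultures flagged overt cytotoxicity.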

Read-out in assay [15]: E-selectin (Homo sapiens) (UniProt P16581)
Briefly: BSK_LPS_Eselectin: BioMAP Diversity Plus: LPS Assay for Eselectin Biomarker Activity (AID 2283077). Conditions: primary human HUVEC with PBMC; actives raise or lower the signal. Put shortly:
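Human umbilical vein endothelial cells co-cultured with PBMC under LPS stimulation; cell-surface E-selectin measured by ELISA 24 h after dosing. Change in either direction versus DMSO, with SRB total-protein staining in parallel cultures for cytotoxicity.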

A short description of assay [16]: BSK_LPS_SRB: Viability Assessment in the BioMAP Diversity Plus: LPS Assay (AID 2283079).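 Also: total protein by sulforhodamine B absorbance as a cytotoxicity measure; measured one day after compound addition.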 Conditions: primary human HUVEC with PBMC. Put shortly: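 Co-culture of human umbilical vein endothelial cells and PBMC, read 24 h after dosing. Total protein by 0.1% SRB staining after 10% TCA fixation, absorbance at 560 nm; bidirectional fit against DMSO.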
Read-out in assay [17]: Macrophage colony-stimulating factor (MCSF), CSF1 (gene 1435)
Briefly: BSK_LPS_MCSF: BioMAP Diversity Plus: LPS Assay for Macrophage colony-stimulating factor (MCSF) Biomarker Activity (AID 2283083). The note with it: primary human HUVEC with PBMC; actives raise or lower the signal. Put shortly: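 HUVEC–PBMC co-culture, M-CSF measured by ELISA 24 h after chemical dosing. Fitted in both directions relative to DMSO as negative control; overt cytotoxicity assessed by SRB total-protein staining in parallel cultures.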

Read-out in assay [18]: Tissue Factor, F3 (gene 2152)
Briefly: BSK_LPS_TissueFactor: BioMAP Diversity Plus: LPS Assay for Tissue Factor Biomarker Activity (AID 2283084). The note with it: primary human HUVEC with PBMC; actives raise or lower the signal. Put shortly:
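Human umbilical vein endothelial cells co-cultured with PBMC were dosed with compound. Cell-surface CD142 was measured by ELISA 24 h later. Activity was fitted bidirectionally against DMSO, with SRB total-protein staining in parallel cultures for cytotoxicity.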

Read-out in assay [19]: Tumor necrosis factor (Homo sapiens) (UniProt P01375)
Briefly: BSK_LPS_TNFa: BioMAP Diversity Plus: LPS Assay for Tumour Necrosis Factor alpha (TNFa) Biomarker Activity (AID 2283085).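 As to AC50: TNFa protein level quantified by ELISA in the co-culture.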 Conditions: primary human HUVEC with PBMC; actives raise or lower the signal. Put shortly: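 Human umbilical vein endothelial cells co-cultured with PBMC were exposed to test chemical and TNFa measured by ELISA 24 h after dosing. Bidirectional curve fitting was done relative to DMSO as negative control and baseline.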

Structures are written as SMILES. Where “and” joins values, the source holds several entries; their conditions need not be identical. Equal entries are not always repeated. Calls of active or inactive are those of the source. The calls were made as follows: active = hit-call score of the fitted dose curve at least 0.9, where 1 is the maximum; inactive = score below 0.9.

Chain of E-selectin (Homo sapiens) (P16581 whole entry, looked up): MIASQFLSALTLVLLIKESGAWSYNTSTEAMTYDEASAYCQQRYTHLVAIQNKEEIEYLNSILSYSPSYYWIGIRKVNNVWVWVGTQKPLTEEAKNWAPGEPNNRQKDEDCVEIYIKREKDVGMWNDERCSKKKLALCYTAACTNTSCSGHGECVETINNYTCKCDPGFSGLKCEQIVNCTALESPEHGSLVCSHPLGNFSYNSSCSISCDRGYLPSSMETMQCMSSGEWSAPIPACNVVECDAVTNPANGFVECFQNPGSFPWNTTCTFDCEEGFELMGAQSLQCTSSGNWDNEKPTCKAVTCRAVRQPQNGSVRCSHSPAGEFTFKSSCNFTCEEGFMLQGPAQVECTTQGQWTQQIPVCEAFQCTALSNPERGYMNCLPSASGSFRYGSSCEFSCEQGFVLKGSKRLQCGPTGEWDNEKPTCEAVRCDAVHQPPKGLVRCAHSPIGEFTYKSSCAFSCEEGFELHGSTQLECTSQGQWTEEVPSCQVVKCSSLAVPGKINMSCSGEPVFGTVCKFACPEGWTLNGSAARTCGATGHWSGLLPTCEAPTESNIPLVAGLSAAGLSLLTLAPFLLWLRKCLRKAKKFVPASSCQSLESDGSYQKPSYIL
Chain of Tumor necrosis factor (Homo sapiens) (P01375 whole entry, looked up): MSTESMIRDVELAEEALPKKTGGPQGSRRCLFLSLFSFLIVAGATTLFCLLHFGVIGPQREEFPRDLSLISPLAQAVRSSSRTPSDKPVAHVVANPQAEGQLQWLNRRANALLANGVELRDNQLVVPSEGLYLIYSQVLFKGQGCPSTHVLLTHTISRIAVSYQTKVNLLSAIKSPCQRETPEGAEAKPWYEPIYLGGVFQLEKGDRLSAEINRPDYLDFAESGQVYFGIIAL

For the compound `Oc1cc(Cl)ccc1Cl`, the result in [1], in assay [2], in assay [3], in [4], in assay [5] and in assay [6] was inactive. For the same compound, the result in [7], in assay [8], in assay [9], in [10], in assay [11] and in [12] was inactive. For the same compound, the outcome was “inactive” in assay [13]; “inactive” in assay [14]; “inactive” with CD40, CD40 (gene 958); “inactive” in assay [15]; “inactive” in [16]; “inactive” in assay [17]. Besides, the result in assay [18] and in assay [19] was inactive.
For the compound `O=C1C=CC(=O)C=C1`, the outcome in assay [1], in assay [11], in [16] and in [18] was inactive. For the same compound, the AC50 (usually the concentration at which the activity in the assay is half-maximal) was 11.2 µM (active) and 2.81 µM (active) in assay [2]; 16 µM (active) and 13.5 µM (active) in [3]; 36.3 µM (active) and 12.7 µM (active) in assay [4]; 20 µM (active) and 13.2 µM (active) in [5]; 11.2 µM (active) and 28.8 µM (active) in assay [6]; 32.2 µM (active) and 26.5 µM (active) in assay [7]. The AC50 is 19 µM (active) and 12.8 µM (active) in assay [8]; 20 µM (active) and 19.2 µM (active) in assay [9]; 27.8 µM (active) and 24.1 µM (active) in assay [10]; 30.3 µM (active) and 26.4 µM (active) in [12]; 20 µM (active) and 11.6 µM (active) in [13]; 30.9 µM (active) and 30.6 µM (active) in [14]. Moreover, the half-maximal activity concentration (AC50) with CD40, CD40 (gene 958) was 12.3 µM (active) and 20 µM (active); in assay [15] it was 26.4 µM (active) and 30.4 µM (active); in assay [17], 20 µM (active) and 28.7 µM (active); in [19], 31.7 µM (active) and 18.7 µM (active).
`O=[N+]([O-])c1ccc(Cl)cc1`: the outcome in [1], in assay [2], in assay [3], in assay [4], in assay [5] and in assay [6] was inactive. Besides, the result in [7], in assay [8], in assay [9], in assay [10], in assay [11] and in [12] was inactive. Moreover, the outcome is “inactive” in assay [13]; “inactive” in assay [14]; “inactive” in the assay with CD40, CD40 (gene 958); “inactive” in [15]; “inactive” in assay [16]; “inactive” in assay [17]. The result in assay [18] and in [19] was inactive.

The values above are taken from PubChem BioAssay (EPA / NIEHS).
